Out of some 300,000 compounds screened, about 2,400 (0.8%) were called active. This is one part of a sample in which actives are shown more often than they occur. Unmarked numbers belong to inactive results.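 The calls were made as follows: active = Every replicate reaches about 75%, or at least half do and their mean reaches it too (limit read from the data); inconclusive = At least half of replicates reach the limit but their mean does not; inactive = Under half of replicates reach the limit.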
Assay: INS-1E beta cell survival under cytokines – luminescence, primary screen (AID 435005);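 also: 0% = cytokine-treated negative control wells and 100% = positive control rescue; higher means more ATP so stronger rescue from cytokine killing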
Details: INS-1E cytokine-induced death, ATP luminescence, 48 h; active compounds read high; percent of positive-control rescue, neutral wells zero; concentration not given here

Compound | protection from apoptosis
Cc1cccc(N=C2NN=C(c3c[nH]c4ccccc34)CS2)c1 | 22.1%
CCn1ccnc1CN(C)C(=O)c1cc(COc2ccc(-n3cncn3)cc2)on1 | -3.2%
COc1ccccc1/C=N/Nc1nc(C)c(C(C)=O)s1 | 1.33%
Cc1c(Cl)c([N+](=O)[O-])nn1Cc1ccc(C(=O)N/N=C\c2cc(Cl)ccc2O)o1 | 89.7% (active)
Cc1nc2ccc(NC(=O)c3cccc(S(=O)(=O)N4CCOCC4)c3)cc2s1 | -1.06%
COc1ccc(CC(=O)Nc2nc(-c3ccc(F)c(F)c3)cs2)cc1OC | 97.5% (active)
CCN(C[C@H]1N[C@@](CC)(C(=O)OC)[C@H]2C(=O)N(Cc3ccccc3)C(=O)[C@@H]12)S(=O)(=O)c1ccccc1 | -2.88%
CC(C)(C)OC(=O)C[C@@H]1C/C=C\C[C@@H](CC(=O)N[C@H](CO)Cc2ccccc2)C(=O)NC[C@@H](c2ccccc2)OC1=O | 6.98%
Cc1ccc(S(=O)(=O)N2CCN(C(=O)CN3C(=O)NC(C)(c4ccc(Cl)cc4)C3=O)CC2)c(C)c1 (centres undefined) | 0.524%
O=C(/C(=C/c1cccc(Cl)c1)c1nc2ccccc2[nH]1)c1ccccc1 | 101% (active)
CC(OC(=O)c1ccc([N+](=O)[O-])cc1)C(=O)NCC1CCCCC1 (centres undefined) | -1.81%
C[C@@H]1CN([C@@H](C)CO)C(=O)c2cccc(NS(=O)(=O)c3ccc(F)cc3)c2O[C@H]1CN(C)C(=O)NC1CCCCC1 | -0.297%
Cc1ccc(S(=O)(=O)N(C)CC(=O)NCC(c2ccc(F)cc2)N2CCOCC2)cc1 (centres undefined) | -2.01%
Cc1ccc(CNC(=O)COC(=O)C2CCC2)cc1 | -16.3%
COc1cc(/C=N/Nc2nc3ccccc3s2)ccc1O | -9.44%
CN1CCN(c2nc3c(c(=O)[nH]c(=O)n3C)n2Cc2cccc3ccccc23)CC1 | 2.14%
Clc1ccc(CN2CCN(/N=C/c3cccnc3)CC2)cc1 | -0.218%
COc1cc(CC(=O)Nc2nc(-c3ccc(F)c(F)c3)cs2)cc(OC)c1OC | 92.9% (active)
O=C(NNS(=O)(=O)c1c(F)cc(F)c(Cl)c1F)C12CC3CC(CC(C3)C1)C2 | -12%
CC(C)(C)OC(=O)N/N=C/c1cn(-c2ccccc2)nc1-c1cccnc1 | 2.76%
O=C(Nc1cccc(S(=O)(=O)NC2=NCCC2)c1)c1ccc(F)cc1F | -5.38%
CC(=O)c1c(C)oc2ccc(NS(=O)(=O)c3ccc(C(=O)O)cc3)cc12 | -1.56%
COc1ccc(NC(=O)N(C)C[C@H]2Oc3ccc(NC(=O)C4CC4)cc3C(=O)N([C@H](C)CO)C[C@@H]2C)cc1 | -3.33%
NC(=O)CSc1c[nH]c2ccccc12 | 0.633%
C=CCC[C@H](Cc1ccc(F)cc1)C(=O)OC[C@@H](NC(=O)[C@@H](CC=C)CC(=O)N[C@H](CO)Cc1ccccc1)C(C)(C)C | 5.28%
Cc1ccc(-n2ncc3c2CCCC3NC(=O)c2cnccn2)cc1C (centres undefined) | 2.44%
COc1ccc(CCNC(=O)/C(C#N)=C2\N=C(NC(=O)c3cccs3)c3ccccc32)cc1 | -2.09%

Compound | protection from apoptosis
Cc1cc(C)n(-c2c(F)c(F)c(COC(=O)c3ccccc3)c(F)c2F)n1 | 3.67%
Cc1cc(C)nc(N/N=C/c2c(CO)cnc(C)c2O)n1 | -3.01%
O=C(CN1C(=O)NC2(CCCC2)C1=O)Nc1cc(C(F)(F)F)ccc1N1CCOCC1 | 1.66%
CCOC(=O)C1=C(CN2CCc3ccccc32)NC(=O)NC1c1ccc(Cl)cc1 (centres undefined) | -0.812%
Oc1c(CN2CCN(c3ccc(F)cc3)CC2)cc(Cl)c2cccnc12 | 111% (active)
COc1ccc(OC)c(-c2csc(NC(=O)COC(=O)C3CC3)n2)c1 | -4.15%
COC(=O)[C@]1(Cc2ccccc2)N[C@H](CN(C)S(=O)(=O)c2ccc(OC(F)(F)F)cc2)[C@@H]2C(=O)N(Cc3ccccc3)C(=O)[C@@H]21 | 10.5%
CCCOc1ccc(Cc2c(Cl)nc(SC)nc2NC)cc1 | 82.7% (active)
CC(C)(C)C(=O)Nc1ccc(C(=O)N/N=C/c2ccccc2OC(=O)c2ccc(Cl)cc2Cl)cc1 | 87.8% (active)
O=C(NC1CCCC1)C(=O)c1c[nH]c2ccccc12 | -2.17%
COc1cccc(/C=N/Nc2cc(C)nc(-c3ccccc3O)n2)c1O | 83.1% (active)
COc1cc(NS(=O)(=O)c2ccc(NC(C)=O)cc2)cc(OC)c1 | 25.4%
O=C(Nc1cn(-c2ccccc2)nc1-c1ccccc1)c1ccccc1 | 2.47%
COc1ccc(C(=O)Nc2cc(S(=O)(=O)N3CCCC3)ccc2Cl)cc1 | -1.79%
Cc1ccc(OCC(=O)Nc2ccccc2C(=O)NC2CC2)cc1 | -2.93%
CN(c1ccccc1)S(=O)(=O)c1cc(C(=O)N2CCN(c3ncccn3)CC2)ccc1Cl | -2.6%
Oc1ccc(N=Nc2nccs2)c(O)c1 | 98.3% (active)
CC(=O)NC(=S)Nc1ccc(NC(=O)c2cccnc2)cc1 | -1.43%
O=C(Cn1cnc2c(OCc3ccccc3)ncnc21)NCc1nc2ccccc2[nH]1 | -9.45%
NS(=O)(=O)c1ccc2nc(NC(=O)C3=COCCO3)sc2c1 | -1.35%
Oc1ccc(Br)cc1/C=N/Nc1ccccn1 | 133% (active)
COc1ccc(Cl)cc1NC(=O)COC(=O)c1ccc(Br)o1 | -10.1%
Cc1cccc(NC(=S)Nc2ccc(Cl)c(Cl)c2)c1 | 2.17%
CCCCCCn1c(CN2CCCCC2)nc2c1c(=O)n(C)c(=O)n2C | 2.42%
O=C(Nc1nc2c(F)cc(F)cc2s1)C1COc2ccccc2O1 (centres undefined) | 8.45%
O=C(NCCCN1CCOCC1)c1cn(-c2ccccc2)nc1-c1ccc(F)cc1 | -0.73%
COc1cc(NC(=O)c2ccccc2NS(=O)(=O)c2ccc(Cl)s2)cc(OC)c1 | 111% (active)
